Experimental data reported in PubChem BioAssay (NCI).
Compounds without any hit were thinned out: in the full panel of roughly 83,000, 20% have a hit.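 48-hour exposure, single concentration, 96-well plates; percent growth endpoint where 0 means no net growth. Active: below 10.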 A number with no mark means an inactive call. Active and inactive are the calls of the source.

Tests used:
Assay in all cases: NCI-60 one-dose screen, 48 h (100 = growth as untreated, 0 = no growth, -100 = all killed)
Conditions in all cases: 10 µM unless noted
NCI-H23 lung = system: NCI-H23 lung
NCI-H226 lung = system: NCI-H226 lung
NCI-H322M lung = system: NCI-H322M lung
HOP-62 NSCLC = system: HOP-62 NSCLC
NCI-H460 lung = system: NCI-H460 lung
HOP-92 NSCLC = system: HOP-92 NSCLC
NCI-H522 lung = system: NCI-H522 lung
A549/ATCC NSCLC = system: A549/ATCC NSCLC
786-0 renal = system: 786-0 renal
COLO 205 colon = system: COLO 205 colon
DU-145 prostate = system: DU-145 prostate
K-562 leukemia = system: K-562 leukemia
MALME-3M melanoma = system: MALME-3M melanoma
MDA-MB-231 breast = system: MDA-MB-231 breast
RXF 393 renal = system: RXF 393 renal
SF-268 CNS = system: SF-268 CNS
SF-295 CNS = system: SF-295 CNS
SF-539 CNS = system: SF-539 CNS
UACC-257 melanoma = system: UACC-257 melanoma
M14 melanoma = system: M14 melanoma

Row | Structure (SMILES) | growth (NCI-H23 lung) [%] | growth (NCI-H226 lung) | growth (NCI-H322M lung) [%] | growth (HOP-62 NSCLC) | growth (NCI-H460 lung) | growth (HOP-92 NSCLC) | growth (NCI-H522 lung) | growth (A549/ATCC NSCLC) | growth (786-0 renal) | growth (COLO 205 colon) | growth (DU-145 prostate) | growth (K-562 leukemia) | growth (MALME-3M melanoma) | growth (MDA-MB-231 breast) | growth (RXF 393 renal) | growth (SF-268 CNS) | growth (SF-295 CNS) [%] | growth (SF-539 CNS) | growth (UACC-257 melanoma) | growth (M14 melanoma) [%]
1 | COC(=O)c1cc(Br)ccc1O | 110 | 101% | 105 | 103% | 109% | 86.6% | 94.8% | 99.9% | 96.7% | 112% | 110% | 111% | 102% | 118% | 101% | 105% | 102 | 107% | 109% | 
2 | CN1CCN(Cc2ccc(NC(=O)c3cncc(C#Cc4cnc(N)c5ncccc45)c3)cc2C(F)(F)F)CC1 | 22.2 | 7.14% (active) | 25.1 | -5.02% (active) | -35.5% (active) | 7.16% (active) | 9.75% (active) | 10.6% | -82.3% (active) | -55.2% (active) | 18.1% | 13.9% | -73.5% (active) | -78.7% (active) | -83.9% (active) | -18.1% (active) | 31.2 | -87% (active) | 17.1% | 
3 | C=C(c1ccc(OC)c(/C=C/C(=O)c2ccc3c(c2)OCO3)c1)c1cc(OC)c(OC)c(OC)c1 | 15.9 | -40.4% (active) | 35.1 | 36% | 0.841% (active) | 12.7% | 5.55% (active) | 27.3% | 12.6% | 5.33% (active) | 9.67% (active) | 6.89% (active) | 67.2% | 29% | 3.52% (active) | 19.3% | 10.7 | -21.8% (active) | 58.7% | 
4 | CCCCNc1nnc2n(Cc3ccccc3)c(=O)c3c4c(sc3n12)CCCC4 | 45.5 | 50.8% | 69.2 | 44.5% | 22.7% | 53.2% | 33.2% | 37.8% | 47.6% | 61.1% | 38.3% | 41.2% | 40.3% | 54.9% | 63.2% | 63.6% | 48.4 | 47.1% | 54.1% | 
5 | C/C(=N\O)[C@@H]1CC[C@]2(CO)CC[C@]3(C)[C@H](CC[C@@H]4[C@@]5(C)CCCNC(C)(C)[C@@H]5CC[C@]43C)[C@@H]12 | 89.6 | 92.6% | 94.2 | 90% | 72.6% | 65.6% | 90% | 76.6% | 92.3% | 81% | 95% | 2.56% (active) | 95.4% | 90.9% | 80.8% | 84.7% | 92.5 | 93.3% | 97.6% | 
6 | CN1CCN(C(=S)SCCCCOc2cc(=O)oc3ccccc23)CC1 | 80.9 | 67.1% | 102 | 79.6% | 93.5% | 67.5% | 63.6% | 84.5% | 96.9% | 86.4% | 90.6% | 64.3% | 93.3% | 89.1% | 99.5% | 87.7% | 77.7 | 98.9% | 85% | 
7 | CC1(C)CC(=O)c2c(nn(-c3ccc(Br)cc3)c2-c2cn(-c3ccccc3)nc2-c2cccnc2)C1 | 90.4 | 98.4% | 93 | 81.3% | 97.5% | 87.2% | 85.6% | 92.5% | 100% | 105% | 111% | 84.4% | 101% | 89.7% | 96.1% | 97.8% | 92.1 | 105% | 111% | 
8 | O=C1/C(=C\c2cccc3nccnc23)SC(=S)N1CCc1ccc(O)cc1 | 93.7 | 95.4% | 96.4 | 99.5% | 105% | -0.0093% (active) | 81.9% | 100% | 94.8% | 118% | 98.1% | 88.5% | 87.3% | 83.8% | 107% | 97% | 101 | 97.7% | 100% | 
9 | Cc1nn(-c2cc(NC3CCC(O)CC3)c3c(=O)[nH]c(CCC(F)(F)F)cc3c2)c2c1C(=O)CC(C)(C)C2 (stereo not given) | 20.3 | 67.8% | 56.5 | 44% | 21% | 54.5% | 49.5% | 38.8% | 43.9% | 36.9% | 27% | 18.5% | 60% | 42% | 39.1% | 72% | 48.5 | 58% | 62.7% | 
10 | COc1ccc(Cn2cc(C(=O)N=Nc3c(O)[nH]c4c(C)cccc34)nn2)cc1 | 89.1 | 75.1% | 89.6 | 106% | 73.1% | 51.3% | 77.5% | 85.3% | 43.5% | 108% | 60.4% | 63.2% | 40.5% | 51% | 81.9% | 87.3% | 111 | 80.1% | 93.7% | 
11 | CCc1n(Cc2ccc3ccccc3n2)cc[n+]1Cc1ccc2ccccc2n1 | 16 | 48.4% | 73.1 | 40.9% | 34.8% | -11.9% (active) | -3.51% (active) | 57.4% | 77.6% | -38.9% (active) | 51.7% | 24.9% | -9.45% (active) | 31.1% | 46.6% | 29.6% | 64.7 | 24.5% | -16.5% (active) | 
12 | CCN1C(=O)N(CC)C2C1NN=c1s/c(=C\c3ccc(C(F)(F)F)cc3)c(=O)n12 (stereo not given) | 26.7 | 60.8% | 45.2 | 39.1% | 2.84% (active) | 34.8% | -10.5% (active) | 5.31% (active) | 24.9% | -6.59% (active) | 6.72% (active) | 7.4% (active) | 49.5% | 9% (active) | 24.1% | 53.5% | 14.1 | -21.6% (active) | 48.9% | 
13 | Cc1ccc(C2CC(c3nc(-c4ccc(Cl)cc4)oc3C)=NN2C(=O)c2ccncc2)cc1 (stereo not given) | 85.8 | 88.3% | 93.3 | 99.3% | 92.7% | 80% | 80.8% | 84.4% | 79.5% | 107% | 93.1% | 84.2% | 90.9% | 71.6% | 74.8% | 81.6% | 87.9 | 89.5% | 97.1% | 93.8
14 | C=C1C(=O)O[C@H]2[C@H]1CC/C(COC(=O)/C=C/C(=O)OC/C1=C/CC[C@@]3(C)O[C@H]3[C@H]3OC(=O)C(=C)[C@@H]3CC1)=C\CC[C@@]1(C)O[C@@H]21 | 94.1 | 80.6% | 101 | 96.6% | 100% | 19% | -32% (active) | 88.6% | 5.31% (active) | 11.3% | 25.4% | 5.18% (active) | -27.3% (active) | -7.25% (active) | -11.3% (active) | 90.3% | 115 | 82.2% | 60.3% | 
15 | COc1ccc(-c2nn(-c3ccccc3)cc2/C=C/C(=O)NNC(=O)Nc2ccc(C)cc2)cc1 | 102 | 97.2% | 99.6 | 102% | 102% | 102% | 89.4% | 94.8% | 101% | 103% | 108% | 78.3% | 91.8% | 83.5% | 109% | 102% | 99 | 101% | 95.7% | 
16 | COc1cccc(CCNc2ncnc3c2ncn3Cc2nnc3c4ccccc4c(Cl)nn23)c1 | 70.1 | 66.6% | 52.8 | 57.5% | 61.5% | 42.7% | 5.17% (active) | 77.8% | 57.7% | 90.9% | 50.5% | 61.4% | 55.8% | 46.3% | 48.7% | 49.4% | 89.9 | 72.6% | 59.5% | 
